The values that follow come from PubChem BioAssay (Tox21).

A number with no mark means an inactive call. Results filed as inconclusive are left out. The source made the active and inactive calls. Unless noted, calls follow the shape of the full dose curve.

The target in assay [1] is Thyrotropin receptor (Homo sapiens) (UniProt P16473). Put plainly: qHTS assay to identify small molecule agonists of the thyroid stimulating hormone receptor (TSHR) signaling pathway (AID 1224843). Also: nearly all actives have a fitted effect of over 45% in size. Also: potency is read from the fitted curve at half-maximal effect. The method in brief: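 Screening of the Tox21 10K collection used HEK293 cells engineered with TSHR at 800 cells per well. After a 30-min room-temperature compound exposure, HTRF cAMP reagents were added and fluorescence recorded 1 h later.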

The nature of assay [2]: qHTS assay to identify small molecule agonists of the hypoxia (HIF-1) signaling pathway - cell viability counter screen (AID 1224844). Also: nearly all actives have a fitted effect of over 50% in size. The procedure, abridged:
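HRE-bla ME-180 cells, 2,000/well in 0.5% dialyzed FBS medium, treated 17 h at 37C with compounds. Viability read in the same wells as the bla reporter, by CellTiter-Glo luminescence after 30 min at room temperature.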
On the technique in general: In qHTS, concentration-response curves come from the screen itself.

A short description of assay [3]: qHTS assay to identify small molecule agonists of H2AX (AID 1224845; active = well fitted activation curve with a large enough effect in the signal ratio in the repeat runs, not every such curve was filed as active; the % refers to the signal ratio). The method in brief: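 Phospho-H2AX Ser139 measured by HTRF (ex 320 nm; em 665 and 620 nm) after 24 hr antibody incubation. Compounds, 15 concentrations, 0.76% DMSO, were applied to CHO-K1 cells for 3hr at 37C before lysis.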
Assay [4] in a line: qHTS assay to identify small molecule agonists of the hypoxia (HIF-1) signaling pathway (AID 1224846; active = well fitted activation curve with a large enough effect in the signal ratio in the repeat runs, not every such curve was filed as active; the % refers to the signal ratio). The method in brief:
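HRE-bla ME-180 beta-lactamase reporter cells in medium with 0.5% dialyzed FBS, pre-incubated 5 h then exposed to compounds 17 h at 37C, 5% CO2; reporter induction read with CCF4-AM FRET substrate.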

A short description of assay [5]: qHTS assay to identify small molecule agonists of H2AX - cell viability counter screen (AID 1224847). Also: top concentration of the series differs between compounds; nearly all actives have a fitted effect of over 30% in size. The procedure, abridged: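 Read-out: CellTiter-Glo luminescence, 30 min RT. Cells: wild-type CHO-K1, 1000/well, 10% FBS, plated overnight at 37C. Treatment: 15 concentrations, 3 hr, 37C, 0.76% DMSO.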
The nature of assay [6]: qHTS RealTime-Glo MT Cell Viability Assay in HEK293 cells - 32 hour (AID 1224868; active = well fitted curve in the direction sought with a large enough effect in the repeat runs; an effect the other way counts as inactive or inconclusive; also: top concentration of the series differs between compounds; nearly all actives have a fitted effect of over 50% in size). The procedure, abridged: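 Reads taken at 0, 8, 16, 24, 32 and 40 h from the same wells. HEK293 cells (600/well) carried RealTime-Glo reagents from seeding, with compound added after a 5 h settle at 37 C.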
Assay [7] is described as follows: A CellTox Green Cytotoxicity Assay to monitor cytotoxicity in HEK293 cells - 0 hour (AID 1224869; active = well fitted curve in the direction sought with a large enough effect in the repeat runs; an effect the other way counts as inactive or inconclusive; also: nearly all actives have a fitted effect of over 50% in size). The method in brief: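 HEK293 cells, 600/well, were preincubated 5 hours and then exposed to compounds at 37 C for up to 40 hours. A cell-impermeant cyanine dye staining dead-cell DNA was read by fluorescence at 0, 8, 16, 24, 32 and 40 h time points.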
Assay [8] can be described thus: qHTS RealTime-Glo MT Cell Viability Assay in HepG2 cells - 24 hour (AID 1224867; active = well fitted curve in the direction sought with a large enough effect in the repeat runs; an effect the other way counts as inactive or inconclusive; also: nearly all actives have a fitted effect of over 50% in size). The method in brief:
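HepG2 suspension premixed with RealTime-Glo reagents is plated at 600 cells per well and left 5 h at 37 C/5% CO2. Compounds in DMSO then go in, and bioluminescence reflecting viable cell number is recorded over 40 h.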

Assay [9] in a line: qHTS assay to identify small molecule antagonists of the estrogen related receptor (ERR) signaling pathway from Tox21 library (AID 1224848; active = well fitted curve in the direction sought with a large enough effect in the repeat runs; an effect the other way counts as inactive or inconclusive; also: nearly all actives have a fitted effect of over 50% in size). The procedure, abridged: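 Antagonist-mode screen of the Tox21 10K library in an NTP-provided ERR reporter cell line; 18 h compound exposure at 37 C, luminescence measured with ONE-Glo.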
The nature of assay [10]: qHTS assay to identify small molecule agonists of the estrogen related receptor (ERR) signaling pathway from Tox21 library (AID 1224849). Also: nearly all actives have a fitted effect of over 15% in size. To be noted: ERR reporter cell line, ONE-Glo luciferase, 18 h; at 92.4 µM (top of the series) unless noted. The method in brief: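 ERR reporter cells (NTP line) pre-incubated 6 hours at 37 C, then exposed to compounds for 18 hours at 37 C. ONE-Glo luciferase luminescence was read after 30 minutes at room temperature.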
% is scaled to controls: 0 for no effect and ±100 for the full control effect.

Sequence of Thyrotropin receptor (Homo sapiens) (P16473 whole entry, looked up): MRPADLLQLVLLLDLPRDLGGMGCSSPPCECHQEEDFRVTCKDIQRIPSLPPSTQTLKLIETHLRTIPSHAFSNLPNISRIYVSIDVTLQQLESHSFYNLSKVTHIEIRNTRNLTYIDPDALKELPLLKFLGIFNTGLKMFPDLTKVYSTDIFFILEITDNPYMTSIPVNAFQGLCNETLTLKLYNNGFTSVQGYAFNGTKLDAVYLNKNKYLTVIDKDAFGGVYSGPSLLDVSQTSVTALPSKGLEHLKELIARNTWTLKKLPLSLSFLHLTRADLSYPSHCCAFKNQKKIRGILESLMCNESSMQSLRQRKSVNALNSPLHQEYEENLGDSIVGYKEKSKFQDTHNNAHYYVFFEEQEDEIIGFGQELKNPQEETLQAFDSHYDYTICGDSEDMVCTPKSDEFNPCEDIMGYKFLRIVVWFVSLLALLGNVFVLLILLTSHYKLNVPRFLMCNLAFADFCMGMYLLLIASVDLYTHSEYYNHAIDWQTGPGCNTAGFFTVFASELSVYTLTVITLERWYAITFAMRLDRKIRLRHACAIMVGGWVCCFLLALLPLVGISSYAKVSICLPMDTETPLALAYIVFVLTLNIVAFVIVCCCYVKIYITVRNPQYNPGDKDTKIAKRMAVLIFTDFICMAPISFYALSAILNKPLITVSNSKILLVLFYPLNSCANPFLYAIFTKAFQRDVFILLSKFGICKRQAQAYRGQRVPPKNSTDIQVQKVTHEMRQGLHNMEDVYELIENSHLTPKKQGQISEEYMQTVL

On to `O=C(O)C(=O)Cc1ccccc1`, for which the Potency in assay [1] was 30.6 µM (active). Further, the molecule was called inactive in assay [2], in assay [3], in assay [4] and in assay [7]. Also, the Potency entry in assay [5] and in assay [6] was “inactive” throughout.
Turning to `CC(=O)Nc1ccc(S(=O)(=O)Nc2ccc([N+](=O)[O-])cc2)cc1`, the Potency entry in assay [1] and in assay [5] was “inactive” throughout. Besides, the outcome in [2], in assay [3], in assay [4], in [8] and in [7] was inactive.
Regarding `Oc1ccccc1-c1nnco1`, the Potency entry in assay [1], in [5] and in assay [6] was “inactive” each time. Moreover, the molecule was called inactive in [2], in assay [3], in assay [4], in [8] and in assay [7].
Turning to `CC(=O)NCCCCCC(=O)O`, the Potency result in [1], in assay [5] and in assay [6] was “inactive” in each case. Besides, the result in [2], in assay [3], in assay [4], in [8] and in [7] was inactive.
For the molecule `Cc1ccccc1C(=O)Nc1ccc(C(=O)N2CCCC(N(C)C)c3ccccc32)cc1` (stereo not drawn), the Potency entry in [1] and in [5] was “inactive” each time. The result in [2], in assay [3], in assay [4], in assay [8] and in assay [7] was inactive.
As for `CCCCCCCCCC(C)=O`, the Potency result in assay [1], in [5] and in [6] was “inactive” throughout. Also, the molecule was called inactive in assay [2], in [3], in assay [4], in assay [8] and in assay [7].
Regarding `c1ccc2nccnc2c1`, the Potency entry in assay [1] and in assay [5] was “inactive” each time. Further, the molecule was classed as inactive in [2], in assay [3], in assay [4], in [8] and in [7].
For `Cc1ccc(C=O)cc1C`, the Potency result in assay [1], in assay [5] and in assay [6] was “inactive” in each case. Moreover, the molecule was called inactive in assay [2], in [3], in [4], in [8] and in assay [7].
Consider `COCCOCCOCCOCCO`, for which the Potency result in assay [1] and in assay [5] was “inactive” in each case. The call in assay [2], in assay [3], in [4], in [8] and in assay [7] was inactive.
Regarding `CC(=O)OC(C)OC(=O)C(C)c1ccc(-c2ccccc2)c(F)c1` (stereo not drawn), the Potency entry in [1], in assay [5] and in [6] was “inactive” throughout. The call in assay [2], in [3], in [4], in assay [8] and in assay [7] was inactive.
For `O=C1c2ccccc2C(=O)c2cc(S(=O)(=O)O)ccc21`, the Potency result in assay [1] and in assay [5] was “inactive” in each case. Also, the molecule was called inactive in assay [2], in assay [3], in assay [4] and in assay [7].
For the molecule `CC(C)c1ccc2cc(C(C)C)ccc2c1`, the Potency entry in [1], in assay [5] and in [6] was “inactive” each time. Also, the molecule was classed as inactive in assay [2], in [3], in assay [4] and in assay [7].
Take `C=C(C)C(=O)OCCN(CC)CC`: the Potency entry in [1], in assay [5] and in [6] was “inactive” each time. In addition, the molecule was classed as inactive in [2], in assay [3], in assay [4], in [8] and in assay [7].
Take `OCCN(CCO)c1cccc(Cl)c1`: the Potency result in [1] and in [5] was “inactive” each time. The molecule was classed as inactive in assay [2], in [3], in assay [4], in assay [8] and in assay [7].
On to `C=CCCCCCCCCCCCC`, for which the Potency result in assay [1], in [5] and in assay [6] was “inactive” in each case. Further, the result in [2], in assay [3], in assay [4], in assay [8] and in assay [7] was inactive.
As to `CCOC(=O)CC(=O)c1ccccc1`, the Potency result in assay [1], in assay [5] and in assay [6] was “inactive” in each case. The molecule was classed as inactive in assay [2], in assay [3], in assay [8] and in assay [7].
Take `Cc1c(I)c(=O)n(-c2ccccc2)n1C`: the Potency result in assay [1], in assay [5] and in assay [9] was “inactive” each time. Moreover, the call in [2], in [3], in [8] and in assay [7] was inactive. The activity change, positive = activation in assay [10] was 2.79% [at 42.5 µM].
Turning to `Cc1cccc(C)c1NC(=O)c1ccccc1C(=O)O`, the Potency result in assay [1], in assay [5], in assay [9] and in assay [6] was “inactive” in each case. The call in assay [2], in assay [3], in [8] and in assay [7] was inactive. Also, in assay [10], the activity change, positive = activation was 2.58% [at 42.5 µM].
As for `CCOC(=O)[C@H](CCc1ccccc1)N[C@@H](C)C(=O)N1C(=O)N(C)C[C@H]1C(=O)O`, the Potency entry in assay [1], in assay [5] and in assay [6] was “inactive” each time. In addition, the outcome in assay [2], in assay [3], in assay [8] and in [7] was inactive.
Consider `COc1ccc2c(c1OC)C(=O)O[C@@H]2[C@H]1c2c(cc3c(c2OC)OCO3)CCN1C`, for which the Potency entry in assay [1], in assay [5] and in assay [9] was “inactive” in each case. For the same molecule, the result in assay [2], in assay [3] and in assay [7] was inactive. Moreover, the activity change, positive = activation in assay [10] was -16% [at 42.5 µM].
For the molecule `CN1CCN(CC(=O)N2c3ccccc3C(=O)Nc3cccnc32)CC1`, the activation in [1] was 3.54% [at 8.39 µM]. The activity change, negative = cytotoxicity in assay [2] was 0.9% [at 6.97 µM]; in [5] it was -0.342% [at 14 µM]. Also, the activation (H2AX phosphorylation) in assay [3] is 2.24% [at 14 µM]. The activity, negative = inhibition in assay [9] was 0.334% [at 8.39 µM]. Moreover, the activity change, positive = activation in assay [10] is -0.263% [at 8.39 µM]. In addition, the activity change, negative = cytotoxic in [6] is 5.96% [at 6.97 µM]. For the same molecule, the cytotoxicity in [7] is 1.41% [at 6.97 µM].
For `CCCC(=O)C(C)=O`, the Potency entry in [1], in assay [9] and in assay [6] was “inactive” throughout. Further, the molecule was called inactive in assay [2], in [3], in [4], in [8] and in [7]. The activity change, positive = activation in assay [10] is 7.37%.
As to `NNc1nnc(NN)c2ccccc12`, the Potency entry in [1], in [5] and in assay [6] was “inactive” in each case. Besides, the call in [2], in assay [3], in [8] and in assay [7] was inactive.
